An excerpt weighted towards active compounds, which were near 4.6% of everything screened.
TRHR agonist = agonists of human TRH receptor; P34981; TRHR cells, calcium flux fluo-8, FDSS agonist mode; activation, % at 2 µM; 0.18% of 360,000 active
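Fluo-8-loaded TRHR cells; 10 s baseline, compound added, kinetic Ca2+ fluorescence read 1/s, agonist mode.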
TRHR enhancer = TRH receptor (human) allosteric enhancement; TRHR cells, fluo-8 calcium fluorescence, EC20 TRH enhancement; 0.66% of 360,000 active; enhancement, % at 2 µM; in the data active = enhancement above about 30%
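TRHR-expressing cells loaded with fluo-8 calcium dye were read kinetically (ex 480/em 530) during compound addition, then stimulated with an EC20 of TRH (10 nM final). Enhancement of the Gq-mediated intracellular calcium response was scored.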
D1 agonist = agonists of human D1 dopamine receptor; 1% of 360,000 active; activation, % at 2 µM; AID 504660; HEK293 T-REx D1 cells, calcium flux, agonist mode; P21728
Target sequence (P21728 whole entry, looked up): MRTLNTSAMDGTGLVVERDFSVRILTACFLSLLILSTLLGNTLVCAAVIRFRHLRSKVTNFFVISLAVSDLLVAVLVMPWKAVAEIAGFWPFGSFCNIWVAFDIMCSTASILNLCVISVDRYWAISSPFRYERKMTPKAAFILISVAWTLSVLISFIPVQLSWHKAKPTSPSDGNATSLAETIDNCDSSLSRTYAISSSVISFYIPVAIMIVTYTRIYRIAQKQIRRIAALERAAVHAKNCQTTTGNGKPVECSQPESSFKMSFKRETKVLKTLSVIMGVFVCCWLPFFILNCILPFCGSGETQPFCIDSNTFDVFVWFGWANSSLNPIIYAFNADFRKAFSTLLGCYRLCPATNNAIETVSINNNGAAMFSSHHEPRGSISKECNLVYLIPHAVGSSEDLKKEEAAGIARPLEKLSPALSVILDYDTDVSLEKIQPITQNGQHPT
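Agonism was scored from calcium flux recorded over 180 s (1 read/s) after pintool compound addition, following a 10-cycle baseline. Cells were inducible force-coupled HEK293 TREx D1, plated overnight at 30 C and loaded with no-wash calcium dye.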
D1 potentiator = enhances dopamine response at the human D1 receptor | AID 504651 | 0.036% of 360,000 active | potentiation, % at 10 µM | P21728 | HEK293 TREx D1 cells, calcium flux, dopamine EC20 potentiation; in the data active = potentiation above about 30%
D1 antagonist = human D1 dopamine receptor antagonism; 3.2% of 360,000 active; HEK293 TREx D1 cells, calcium flux, dopamine EC80; active compounds read low; activity change, negative = inhibition, % at 10 µM; in the data active = activity change below about -30%
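Allosteric or orthosteric antagonism assessed as attenuation of the calcium response to EC80 dopamine, added 180 s after compound, in induced HEK293 Trex D1 cells loaded with no-wash calcium dye.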
Numbers stand for hits; n = inactive; ! = a repeat was not active. Rule as the data show it, unless noted: active = activation above about 30%; inactive = the rest.

SMILES | TRHR agonist | TRHR enhancer | D1 agonist | D1 potentiator | D1 antagonist
CC(=O)Nc1ccc(S(=O)(=O)N2CCN(C(=O)c3ccco3)CC2)cc1 | n | n | n | n | n
C/C(=N\NC(=S)NCc1ccccc1)c1ccc(Br)cc1 | n | n | n | n | n
CCOC(=O)c1cc(C)n(CC2CCC(C(=O)Nc3cccc(Cl)c3)CC2)c1C (stereo unspecified) | n | n | n | n | n
CCN(CC)C(=S)Nc1ccc(OC)cc1 | n | n | n | n | n
COc1cccc(-c2nnc(-c3ccccc3NC(=O)c3ccc(C(C)(C)C)cc3)o2)c1 | n | n | n | n | n
CC(C)(C)C1CCc2c(sc(NC(=O)C3CC=CCC3C(=O)O)c2C#N)C1 (stereo unspecified) | n | n | n | n | -40
C#CCOCCOCCOCCNc1nc(N2CCOCC2)nc(N2CCN(C(=O)[C@H](CCCCN)n3cc([C@@H](N)C(C)CC)nn3)CC2)n1 (stereo partly specified) | n | n | n | n | -35
O=C(NC(=S)NCCC1=CCCCC1)c1cncc(Br)c1 | n | n | n | n | -32
Cc1ccc([N+](=O)[O-])cc1S(=O)(=O)Nc1cccc(-c2ccc(N3CCOCC3)nn2)c1 | n | n | n | n | n
O=C(O)COc1ccccc1/C=N/NC(=O)CNC(=O)c1ccco1 | n | n | n | n | -58.1
CCCCN(C(=O)c1ccc(C)cc1)c1c(N)n(CCC)c(=O)[nH]c1=O | n | n | n | n | n
Cc1cc(=O)oc2cc(NC(=O)C(C)N3C(=O)C4CCCCC4C3=O)ccc12 (stereo unspecified) | n | n | n | n | -43
COc1ccc(CC(=O)Nc2ccc(NC(=O)c3ccccc3F)cc2)cc1 | n | n | 54 | n | n
CCn1ncc(/C=C/C(=O)NCc2cnn(C)c2C)c1C | n | n | n | n | n
COc1ccc(OCC(O)CNC(=O)Nc2cc(C)cc(C)c2)cc1 (stereo unspecified) | n | n | n | n | n
COC(=O)c1sc(N)c(C(=O)OC)c1COC(=O)CNS(=O)(=O)c1cccc(C#N)c1 | n | n | n | n | -32.7
CC(C)Cc1ccc(C(C)C(N)=NCCc2ccccc2)cc1 (stereo unspecified) | n | n | 30 | n | n
CN(C(=O)CSc1nc2ccccc2[nH]1)c1ccc(F)cc1 | n | n | n | n | -38
C[C@@H]1CN(S(=O)(=O)c2ccc3c(c2)OCCO3)CCN1S(=O)(=O)c1c(F)cccc1F | n | n | n | n | -33
CCC(C)n1c(NC(=O)c2ccccc2)c(C#N)c2nc3ccccc3nc21 (stereo unspecified) | n | n | n | n | n
COc1ccc(-c2noc(N3CCC(C(=O)N(C)c4cc(Cl)ccc4OC)CC3)n2)cc1 | n | n | n | n | n
Cc1ccc(N2C(S)=C(C#N)C(=O)NC2c2ccco2)cc1 (stereo unspecified) | n | n | n | n | -47
COc1ccc(N2CCN(C(=O)CSc3nc4ccccc4c(=O)[nH]3)CC2)cc1 | n | n | n | n | n
CN1CCN(CCCNC(=O)c2cnn(-c3ccccc3)c2C2CCN(C(=O)OC(C)(C)C)CC2)CC1 | n | n | n | n | n
CCOC(=O)C1CCCN(C(=O)CC(C)c2ccccc2)C1 (stereo unspecified) | n | n | n | n | -32.5
SMILES | TRHR agonist | TRHR enhancer | D1 agonist | D1 potentiator | D1 antagonist
COc1cccc(-c2csc(N3CCN(C(=S)Nc4ccccc4OC)CC3)n2)c1 | n | n | n | n | -35
Cc1ccccc1NS(=O)(=O)c1ccc2[nH]c(=O)[nH]c2c1 | n | 30.4 | n | n | n
c1ccc(-c2ccnc3ncnn23)nc1 | n | n | n | n | n
Cc1nc(SCC(=O)c2ccc(Cl)s2)c2oc3ccccc3c2n1 | n | n | n | n | n
COC(=O)CNc1c(-c2ccccc2)nc2ccc(Br)cn12 | n | 38 | n | n | n
COc1ccc(OC)c(/C=C/C(=O)N(C)CC(=O)Nc2ccc(C)cc2)c1 | n | n | n | n | n
CC(C)CCNC(=O)C(=O)NCCC1=CCCCC1 | n | n | n | n | -47
O=C(Nc1c(Cl)cccc1Cl)c1cc(-c2cccc(O)c2)on1 | n | n | 47 | n | -50
COc1ccccc1N1CCN(CCCNC(=O)c2cnn(-c3cccc(Cl)c3)c2C2CCN(C(=O)OC(C)(C)C)CC2)CC1 | n | n | n | n | -31
O=C(Nc1cccc(F)c1)c1ccc2oc(=O)n(Cc3ccccc3)c2c1 | n | n | n | n | n
CCn1c(=O)c2cc(C(=O)NCCCN3CCC(C)CC3)sc2c2ccccc21 | n | n | n | n | n
O=C(Nc1ccc(NC(=O)c2ccco2)cc1)c1ccco1 | n | 31 | n | n | n
